Data taken from PubChem BioAssay AID624094 (National Center for Advancing Translational Sciences (NCATS), 2012).
Inconclusive results are not listed. Active and inactive are the calls of the source. Calls come from the whole dose curve; as a rule, active = well fitted inhibition curve with a large enough effect; inconclusive = small, poorly fitted or top-dose-only effect; inactive = flat fitted curve, though single readings scatter.

Molecular target: Dual specificity protein kinase CLK4 (Homo sapiens) (UniProt Q9HAZ1)
Sequence (Q9HAZ1 whole entry, looked up): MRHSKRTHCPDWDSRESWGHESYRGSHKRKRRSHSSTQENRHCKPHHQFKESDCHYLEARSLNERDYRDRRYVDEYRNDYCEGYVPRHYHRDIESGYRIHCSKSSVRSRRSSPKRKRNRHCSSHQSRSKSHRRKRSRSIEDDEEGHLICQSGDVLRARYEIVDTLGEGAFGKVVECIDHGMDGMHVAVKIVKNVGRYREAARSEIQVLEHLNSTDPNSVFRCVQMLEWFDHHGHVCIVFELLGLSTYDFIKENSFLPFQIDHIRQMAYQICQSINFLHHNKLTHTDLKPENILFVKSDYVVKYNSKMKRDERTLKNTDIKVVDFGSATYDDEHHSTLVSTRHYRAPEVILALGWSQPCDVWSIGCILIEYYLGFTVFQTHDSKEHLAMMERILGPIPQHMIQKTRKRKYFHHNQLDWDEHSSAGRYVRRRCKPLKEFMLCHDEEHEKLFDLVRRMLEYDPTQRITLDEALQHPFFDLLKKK
Experiment: Confirmation Assay for Inhibitors of Clk4 (Kinase-Glo Assay): KU probe
Settings: recombinant Clk4, Kinase-Glo ATP luminescence
Description: NIH Molecular Libraries Probe Production Centers Network [MLPCN] NIH Chemical Genomics Center [NCGC] MLPCN Grant: 1R03MH084827-01 Assay Submitter (PI): Tom Misteli NCGC Assay Overview: Clk4 (Invitrogen, cat# PV3839) was assayed using ATP and the RS repeat peptide (AnaSpec cat # 61722) as substrates. Following the Clk4 reaction, the remaining ATP levels were detected using Promega Kinase-Glo technology wherein the remaining ATP from the kinase reaction is detected using Ultra-Glo luciferase and D-luciferin which generates a bioluminescence signal from the ATP.
NCGC Assay Protocol Summary: Two uL/well of substrate-buffer solution (100 uM RS peptide, 1 uM ATP, 25 mM Tris pH7.5, 10 mM MgCl2, 0.5 mM EGTA, 2.5 mM DTT, 0.01% Triton X-100 final concentration) was dispensed into 1536-well, assay plates (Greiner, solid white medium-binding plates) with Aurora Discovery BioRAPTR Flying Reagent Dispenser (FRD; Beckton-Dickenson). Using a Kalypsys pin tool equipped with a 1536-pin tool, 23 nL of compound solution was transferred to the assay plate. […] Luminescence was detected with the ViewLux plate reader (Perkin Elmer, Waltham, MA) after 5 min incubation using a 5 second exposure time and 2x binning.

Structure (SMILES)	Potency
Cc1cc(CNc2ccnc(-c3ccc4c(c3)OCO4)n2)cnc1F	9.23 µM (active)
Clc1ccc(CNc2ccnc(-c3ccc4c(c3)OCO4)n2)cn1	29.2 µM (active)
